The whole screen tested about 400,000 compounds, of which about 2,100 (0.53%) were called active. Not shown: some 14% with an inconclusive outcome. This is one part of a sample in which actives are shown more often than they occur. No rule for the calls is given here.

This test deals with Ataxin-2 (Homo sapiens) (UniProt Q99700). As to the kind of experiment: qHTS for Inhibitors of ATXN expression. The class given is functional.
Ataxin-2 (Homo sapiens), sequence (Q99700 whole entry): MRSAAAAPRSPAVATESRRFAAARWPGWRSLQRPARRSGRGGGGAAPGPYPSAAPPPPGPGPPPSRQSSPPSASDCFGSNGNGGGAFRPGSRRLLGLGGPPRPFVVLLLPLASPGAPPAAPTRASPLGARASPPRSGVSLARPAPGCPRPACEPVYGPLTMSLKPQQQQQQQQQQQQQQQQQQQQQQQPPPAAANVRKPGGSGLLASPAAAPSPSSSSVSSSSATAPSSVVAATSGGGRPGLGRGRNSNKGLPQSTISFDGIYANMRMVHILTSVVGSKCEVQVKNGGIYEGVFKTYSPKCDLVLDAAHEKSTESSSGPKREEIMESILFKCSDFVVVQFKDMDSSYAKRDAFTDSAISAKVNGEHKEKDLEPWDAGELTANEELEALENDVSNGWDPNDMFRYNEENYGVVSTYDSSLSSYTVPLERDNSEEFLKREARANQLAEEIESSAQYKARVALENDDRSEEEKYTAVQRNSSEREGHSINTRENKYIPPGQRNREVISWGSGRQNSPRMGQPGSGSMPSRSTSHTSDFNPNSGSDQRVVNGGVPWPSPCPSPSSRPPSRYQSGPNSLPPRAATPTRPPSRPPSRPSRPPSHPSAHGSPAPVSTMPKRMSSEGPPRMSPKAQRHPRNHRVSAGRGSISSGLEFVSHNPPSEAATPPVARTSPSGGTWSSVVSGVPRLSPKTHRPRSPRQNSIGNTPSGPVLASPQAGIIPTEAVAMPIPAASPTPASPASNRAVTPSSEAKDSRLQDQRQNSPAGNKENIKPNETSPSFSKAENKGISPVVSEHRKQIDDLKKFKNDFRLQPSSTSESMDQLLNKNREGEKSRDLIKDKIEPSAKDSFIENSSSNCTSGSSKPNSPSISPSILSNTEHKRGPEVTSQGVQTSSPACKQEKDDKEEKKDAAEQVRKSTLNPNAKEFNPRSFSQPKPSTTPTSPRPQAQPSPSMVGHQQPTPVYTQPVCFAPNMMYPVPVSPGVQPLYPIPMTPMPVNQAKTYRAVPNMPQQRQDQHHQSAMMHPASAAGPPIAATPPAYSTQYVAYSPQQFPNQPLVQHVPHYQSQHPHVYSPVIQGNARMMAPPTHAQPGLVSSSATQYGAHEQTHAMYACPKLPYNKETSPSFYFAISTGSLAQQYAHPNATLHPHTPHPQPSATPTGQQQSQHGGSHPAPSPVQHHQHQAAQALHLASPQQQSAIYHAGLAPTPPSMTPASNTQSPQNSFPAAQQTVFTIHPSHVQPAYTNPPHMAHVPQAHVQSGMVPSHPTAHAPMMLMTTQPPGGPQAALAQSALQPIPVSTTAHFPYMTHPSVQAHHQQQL
In the case of `CCc1nc2sc(C(C)=O)c(N)c2c2c1CCCC2`, the Potency entry was “inactive”.

Regarding `Cc1noc(C)c1S(=O)(=O)Nc1ccc2c(c1)C(=O)N([C@@H](C)CO)C[C@H](C)[C@@H](CN(C)Cc1ccc(C(F)(F)F)cc1)OCCCC[C@H](C)O2`, the Potency is 20 µM (active).

Consider `COc1ccc(NC(=O)CSc2nc3ccc(Nc4nc(N5CCOCC5)nc(N5CCOCC5)n4)cc3s2)cc1`, for which the Potency is 15.8 µM (active).

For the compound `COc1ccc(-n2c(=O)c(CCC(=O)NCCc3ccccc3F)nc3ccccc32)cc1`, the Potency entry was “inactive”.

As for `Cc1cccc2c(SCC(N)=O)nc(-c3ccccc3)nc12`, the Potency result was “inactive”.

As to `Cc1ccc(-c2nn3c(C)nnc3s2)cc1NC(=O)c1ccc(-c2ccc(Cl)cc2Cl)o1`, the Potency was 8.91 µM (active).

For `CCc1ccc2oc(-c3ccc(OC)cc3)cc(=Nc3cccc(C(=O)O)c3)c2c1`, the Potency result was “inactive”.

With `O=C(CCN1C(=O)/C(=C/c2ccc(F)cc2)SC1=S)Nc1cccnc1`, the Potency entry is “inactive”.

Take `Cc1ccc(Oc2ncnc(N)c2[N+](=O)[O-])cc1`: the Potency result was “inactive”.

As to `COc1ccccc1N1C(=O)C2C(C(=O)c3ccccc3)=NN(c3ccccc3)C2C1=O` (stereo not given), the Potency entry is “inactive”.

`Cn1c(CNc2ccccc2O)nc2ccccc21`: the Potency result was “inactive”.

On to `COc1ccc(/N=c2\oc3c(OC)cccc3cc2C(=O)NCc2ccco2)c(OC)c1`, for which the Potency is 22.4 µM (active).

Take `C(=Cc1c[nH]c2ccccc12)c1ccc2ccccc2n1`: the Potency result was “inactive”.

For `CCCC/C=C1/CCC(CN(C)C)C1=O` (stereo not given), the Potency is 37.7 µM (active).

On to `COc1ccc(/C=N/n2c(S)nnc2COc2ccccc2)cc1OC`, for which the Potency result was “inactive”.

Consider `CCCCn1nc(NC(=O)CCC)c2cc3cc(OC)ccc3nc21`, for which the Potency entry is “inactive”.

Take `O=C1c2cccc3c([N+](=O)[O-])ccc(c23)C(=O)N1Cc1cccnc1`: the Potency result is “inactive”.

On to `C=CC[C@H](CC(=O)N(CCO)Cc1ccccc1)C(=O)N[C@@H](COC(=O)[C@@H](CC=C)CC(=O)OC(C)(C)C)Cc1c[nH]c2ccccc12`, for which the Potency is 25.1 µM (active).

Take `CCOC(=O)N1CCC(NS(=O)(=O)c2ccc(C)cc2)CC1`: the Potency entry was “inactive”.

Regarding `Cc1cc(C)c2c(N)c(C(=O)c3ccccc3)sc2n1`, the Potency entry was “inactive”.

For the compound `O=C(NCCCN1CCOCC1)c1cc2nc(-c3ccco3)cc(C(F)(F)F)n2n1`, the Potency result was “inactive”.

Regarding `CS(=O)(=O)c1nc([N+](=O)[O-])nn1CCCc1ccccc1`, the Potency is 39.8 µM (active).

In the case of `COc1ccc(CSc2nc3ccncc3n2Cc2nc(-c3ccc(OC)c(OC)c3)oc2C)cc1`, the Potency was 39.8 µM (active).

For the compound `COc1cc2cc(C(=O)N3CCN(Cc4ccc5c(c4)OCO5)CC3)c(=O)oc2cc1OC`, the Potency result was “inactive”.

In the case of `CCn1cc(C(=O)N2CCCC(N3CCN(c4cccc(C(F)(F)F)c4)CC3)C2)cn1` (stereo not given), the Potency entry is “inactive”.

For `CC1CC(C)CN(CC(=O)N2CCOCC2)C1` (stereo not given), the Potency result was “inactive”.

Turning to `O=C(CCS(=O)(=O)c1ccccc1)N(CCCN1CCOCC1)c1nc2ccccc2s1`, the Potency is 39.8 µM (active).

On to `COc1ccccc1-c1ccc(SCc2cccc(F)c2)nn1`, for which the Potency entry was “inactive”.

Consider `CC(c1ccon1)N(C)C(=O)c1cnn(-c2ncc3c(n2)-c2ccccc2CC3)c1C1CC1` (stereo not given), for which the Potency entry is “inactive”.

Regarding `COCCN1C=C(C(=O)OC)C(c2ccccc2Cl)C(C(=O)OC)=C1`, the Potency result is “inactive”.

Turning to `O=C(N/N=C/c1sc(=O)n(Cc2ccc(Br)cc2)c1Cl)c1ccco1`, the Potency was 20 µM (active).

`COc1ccc(C2=NN(c3ccccc3)C(c3cccs3)C2)cc1` (stereo not given): the Potency result was “inactive”.

Consider `Cc1ccnc2nc(C(=O)Nc3nnc(-c4ccccc4)o3)nn12`, for which the Potency result is “inactive”.

In the case of `Cc1ccc(N2C(=O)c3[nH]nc(-c4ccc(Cl)cc4)c3C2c2ccc(F)cc2)cc1` (stereo not given), the Potency is 39.8 µM (active).

Consider `CCc1ccc(-c2cc(C(=O)NN3CCOCC3)c3ccccc3n2)s1`, for which the Potency entry is “inactive”.

For `Cc1cc(NC(C)C)n2c(nc3ccccc32)c1C#N`, the Potency entry is “inactive”.

On to `O=C1/C(=C/c2cccc(Cl)c2)CSc2sccc21`, for which the Potency entry is “inactive”.

Consider `Nc1c(N(CCC2=CCCCC2)C(=O)COc2ccc(F)cc2)c(=O)[nH]c(=O)n1Cc1ccccc1`, for which the Potency was 39.8 µM (active).

On to `COc1cc(N(C(C)=O)c2ccc(O)cc2)c2ncccc2c1`, for which the Potency entry was “inactive”.

For `CC(CCc1ccco1)NC(=O)Cn1ncc2c(=O)oc3ccccc3c21` (stereo not given), the Potency entry was “inactive”.

For the compound `CCOc1ccc(Cl)cc1/C=N/NC(N)=O`, the Potency entry was “inactive”.

Take `COc1ccc(NC(=O)CSc2ccc3c4c(cccc24)C(=O)c2ccccc2-3)cc1`: the Potency was 22.4 µM (active).

Take `CC(C)(C)[S+]([O-])N1Cc2cc(C(=O)NCc3ccc(Oc4ccccc4)cc3)nc(-c3cccc(-c4cc5ccccc5o4)c3)c2[C@@H]1CCO` (stereo not given in full): the Potency was 39.8 µM (active).

As to `CCN(CC)CC(=O)Nc1sc(C)c(C)c1C(=O)c1ccc(C)cc1`, the Potency result is “inactive”.

As for `COc1ccccc1N1C(=O)C2C(C(=O)c3ccccc3)=NN(c3ccccc3OC)C2C1=O` (stereo not given), the Potency entry is “inactive”.

In the case of `COc1ccc(CCNC(=O)C(=O)NCc2ccc(Cl)cc2)cc1OC`, the Potency result was “inactive”.

Regarding `N#Cc1sc2nc(-c3cccs3)cc(-c3ccccc3)c2c1N`, the Potency entry was “inactive”.

Turning to `CCOC(=O)c1cc2c(=O)n3ccccc3nc2n(Cc2ccco2)/c1=N\C(=O)c1cccc(C)c1`, the Potency result was “inactive”.

As to `Cc1noc(C)c1CSCC(=O)Nc1ccc(S(C)(=O)=O)cc1`, the Potency entry is “inactive”.

Take `COc1ccc(S(=O)(=O)Nc2ccc(-n3cccc3)cc2)cc1`: the Potency entry is “inactive”.

Take `O=C(NCc1ccco1)c1cc(NS(=O)(=O)c2cccc([N+](=O)[O-])c2)ccc1O`: the Potency result is “inactive”.

Regarding `Cc1cccc(NC(=O)CSc2nc3ccc(NC(=O)c4ccco4)cc3s2)c1`, the Potency was 39.8 µM (active).

Turning to `CCN1CCN(c2cc(C)c3cc(NC(S)=NCCCN4CCc5ccccc5C4)ccc3n2)CC1`, the Potency was 25.1 µM (active).

For the compound `O=C(Nc1ccccc1N1CCOCC1)c1cc(Br)c(Br)s1`, the Potency result is “inactive”.

As to `CCCn1c(=O)n(CC(=O)NCC2CCCO2)c(=O)c2c3c(sc21)COC(C)(C)C3` (stereo not given), the Potency entry is “inactive”.

As for `Cn1c2ccccc2c(=O)c2ccc(F)cc21`, the Potency result was “inactive”.

As to `COc1ccccc1NS(=O)(=O)c1ccc(C)c(NC(=O)c2c(C)noc2C)c1`, the Potency entry was “inactive”.

With `O=C(c1nc(-c2ccc(Cl)cc2)n2c1CCCCC2)N1CCN(c2ccc(F)cc2)CC1`, the Potency was 22.4 µM (active).

For the compound `CN(C)Cc1ccccc1CNC(=O)c1cccc(S(=O)(=O)Nc2ccc3c(c2)OCO3)c1`, the Potency entry was “inactive”.

With `COCCNc1c2c(c(C#N)c3nc4ccccc4n13)CCCC2`, the Potency result was “inactive”.

`Nc1c(C(=O)c2ccccc2)sc(Nc2ccc(Cl)c(Cl)c2)c1C(=O)Nc1ccccc1`: the Potency is 28.2 µM (active).

As for `C#CCOc1ccc(C2C(C#N)=C(N)Oc3cc(O)ccc32)cc1` (stereo not given), the Potency result is “inactive”.

Turning to `CCCCOc1c(C(=O)Nc2ccccc2)nnn1-c1ccccc1`, the Potency entry was “inactive”.

For the compound `COc1ccc(CC(N)c2csc(NC(=O)Nc3ccccc3-c3ccccc3)n2)cc1` (stereo not given), the Potency was 39.8 µM (active).

Consider `CC(=O)c1cccc(NC(=O)c2ccccc2-c2ccccc2C(=O)O)c1`, for which the Potency result was “inactive”.
